{
  "source": "PubChem BioAssay AID372",
  "about": "(MTDP, 2006)",
  "note": "The whole screen tested about 100,000 compounds, of which about 770 (0.77%) were called active. No stated cut-off is given here; in the data, active means inhibition above about 50%; inactive means the rest. Only a selection was taken, and actives are over-represented in it overall.",
  "data": [
    {"biological_target": "Gag-Pol polyprotein (Human immunodeficiency virus type 1 group M subtype B (isolate HXB2)) (UniProt P04585)", "assay": "RNase H inhibition, HIV 1 Gag Pol polyprotein, FRET biochemical assay, screening (AID 372)", "settings": "HIV-1 RT RNase H, FRET RNA/DNA substrate fluorescence; at 10 µM; active compounds read high", "values": [
      {"smiles": "CSc1ccc(CN2CCN(c3ccccc3C)CC2)cc1", "inhibition": "7% (inactive)"},
      {"smiles": "N/C(=N\\[N+](=O)[O-])N/N=C\\c1ccc(-c2ccc([N+](=O)[O-])cc2)o1", "inhibition": "28% (inactive)"},
      {"smiles": "Cc1ccc(C)c(COc2cc(C)cc3oc(=O)c4c(c23)CCC4)c1", "inhibition": "0% (inactive)"},
      {"smiles": "COc1ccc(N2C(=O)/C(=C\\c3ccoc3)C(=O)NC2=S)cc1", "inhibition": "44% (inactive)"},
      {"smiles": "O=C1NC(=O)C(=Cc2ccccc2F)C(=O)N1", "inhibition": "3% (inactive)"},
      {"smiles": "C=CCN1C(=O)/C(=C\\c2ccc(C)o2)C(=O)NC1=S", "inhibition": "13% (inactive)"},
      {"smiles": "O=C1NC(=S)N(c2cccc(Cl)c2Cl)C(=O)/C1=C/c1ccc(-c2ccc(C(=O)O)cc2)o1", "inhibition": "12% (inactive)"},
      {"smiles": "O=C1NC(=O)N(c2cccc(Br)c2)C(=O)/C1=C/c1ccco1", "inhibition": "19% (inactive)"},
      {"smiles": "CCc1ccc(CN2CCN(C(=O)COc3ccc4ccccc4c3)CC2)cc1", "inhibition": "19% (inactive)"},
      {"smiles": "O=c1c2ccccc2nc(-c2ccccn2)n1-c1ccc(Cl)cc1", "inhibition": "4% (inactive)"},
      {"smiles": "COc1cccc(C=C2C(=O)NC(=O)NC2=O)c1OC", "inhibition": "10% (inactive)"},
      {"smiles": "COc1ccc(/C=C2/C(=O)N(c3ccccc3)C(=S)N(c3ccccc3OC)C2=O)c(OC)c1", "inhibition": "5% (inactive)"},
      {"smiles": "O=C(COc1ccc2ccccc2c1)N1CCN(Cc2ccccc2C(F)(F)F)CC1", "inhibition": "51% (active)"},
      {"smiles": "C=CCN1C(=O)/C(=C\\c2ccc(-c3cccc(Cl)c3Cl)o2)C(=O)NC1=S", "inhibition": "55% (active)"},
      {"smiles": "N#CC(C#N)=Cc1ccc(C(F)(F)F)cc1", "inhibition": "1% (inactive)"},
      {"smiles": "COc1ccc(Br)cc1CN1CCN(C(=O)COc2ccc(Cl)cc2)CC1", "inhibition": "52% (active)"},
      {"smiles": "O=[N+]([O-])c1ccc(N2CCCC2)c(F)c1Br", "inhibition": "34% (inactive)"},
      {"smiles": "N/C(=N\\[N+](=O)[O-])N/N=C\\c1ccc(-c2ccc(Cl)c([N+](=O)[O-])c2)o1", "inhibition": "56% (active)"},
      {"smiles": "O=Cc1cn(Cc2c(Cl)cccc2Cl)c2ccccc12", "inhibition": "34% (inactive)"},
      {"smiles": "O=C1NC(=O)C(=Cc2ccc(N3CCOCC3)c([N+](=O)[O-])c2)C(=O)N1", "inhibition": "0% (inactive)"},
      {"smiles": "COc1ccc(C=C(C#N)C#N)cc1C", "inhibition": "44% (inactive)"},
      {"smiles": "N/C(=N\\[N+](=O)[O-])N/N=C/c1ccc(-c2ccc(Cl)cc2)o1", "inhibition": "6% (inactive)"},
      {"smiles": "O=C1NC(=S)N(c2ccccc2)C(=O)/C1=C/c1ccco1", "inhibition": "36% (inactive)"},
      {"smiles": "O=C1NC(=O)N(Cc2ccccc2)C(=O)/C1=C/c1ccc(O)c(O)c1", "inhibition": "11% (inactive)"},
      {"smiles": "COc1ccc(Br)cc1CN1CCN(C(=O)COc2ccc3ccccc3c2)CC1", "inhibition": "42% (inactive)"},
      {"smiles": "COc1ccc(Br)cc1CN1CCN(C(=O)COc2ccccc2)CC1", "inhibition": "42% (inactive)"},
      {"smiles": "CCOC(=O)C1=C(C)OC(N)=C(C(=O)OCCOC)C12C(=O)Nc1ccccc12", "note": "(stereo unspecified)", "inhibition": "0% (inactive)"},
      {"smiles": "O=[N+]([O-])c1ccc(N2CCNCC2)cc1N1CCOCC1", "inhibition": "3% (inactive)"},
      {"smiles": "C=CCN1C(=O)NC(=O)/C(=C\\c2ccc(O)c(OC)c2)C1=O", "inhibition": "0% (inactive)"},
      {"smiles": "COc1cc(OC)c(OC)cc1C=C(C#N)C#N", "inhibition": "4% (inactive)"},
      {"smiles": "Cc1ccccc1-n1c(/C=C/c2ccc(Br)cc2)nc2ccccc2c1=O", "inhibition": "3% (inactive)"},
      {"smiles": "FC(F)(F)c1ccc(CN2CCN(c3cccc(Cl)c3)CC2)cc1", "inhibition": "12% (inactive)"},
      {"smiles": "Cc1ccc(-c2nn(-c3ccccc3)cc2C=C2C(=O)NC(=S)NC2=O)o1", "inhibition": "21% (inactive)"},
      {"smiles": "C=CCN1C(=O)NC(=O)/C(=C/c2ccc(-c3cc([N+](=O)[O-])ccc3Cl)o2)C1=O", "inhibition": "22% (inactive)"},
      {"smiles": "O=C1NC(=O)C(=Cc2cn(-c3ccccc3)nc2-c2ccc(F)cc2)C(=O)N1", "inhibition": "53% (active)"},
      {"smiles": "COc1cc(C)c(C=C(C#N)C#N)cc1C", "inhibition": "50% (active)"},
      {"smiles": "O=C(c1cccs1)C1CN2CCC1CC2", "note": "(stereo unspecified)", "inhibition": "0% (inactive)"},
      {"smiles": "Cc1ccccc1CN1CCN(C(=O)COc2ccc3ccccc3c2)CC1", "inhibition": "42% (inactive)"},
      {"smiles": "O=C1NC(=S)NC(=O)C1=Cc1cccc(OS(=O)(=O)c2ccc3ccccc3c2)c1", "inhibition": "53% (active)"},
      {"smiles": "O=c1c2ccccc2nc(CSc2ncnc3ccccc23)n1-c1ccccc1", "inhibition": "16% (inactive)"},
      {"smiles": "O=C(COc1ccc2ccccc2c1)N1CCN(Cc2ccc(F)cc2)CC1", "inhibition": "0% (inactive)"},
      {"smiles": "Cc1ccc(C)c(N2CCN(Cc3ccccc3Br)CC2)c1", "inhibition": "6% (inactive)"},
      {"smiles": "C=CCN1C(=O)NC(=O)/C(=C/c2ccc(O)c(O)c2)C1=O", "inhibition": "60% (active)"},
      {"smiles": "COc1ccc(O)c(CN2CCN(c3ccccc3OC)CC2)c1", "inhibition": "3% (inactive)"},
      {"smiles": "O=C1NC(=S)NC(=O)C1=Cc1ccccc1OS(=O)(=O)c1ccc2ccccc2c1", "inhibition": "21% (inactive)"},
      {"smiles": "O=C(COc1ccc2ccccc2c1)N1CCN(Cc2ccc([N+](=O)[O-])cc2)CC1", "inhibition": "13% (inactive)"},
      {"smiles": "O=C1NC(=S)N(c2cccc(Br)c2)C(=O)/C1=C/c1ccco1", "inhibition": "98% (active)"},
      {"smiles": "O=C(COc1ccc2ccccc2c1)N1CCN(Cc2ccccc2[N+](=O)[O-])CC1", "inhibition": "50% (active)"},
      {"smiles": "CN1C(=O)C(=Cc2ccc(N3CCCCCC3)o2)C(=O)N(C)C1=S", "inhibition": "26% (inactive)"},
      {"smiles": "COc1cccc(C=C2C(=O)NC(=S)NC2=O)c1", "inhibition": "7% (inactive)"},
      {"smiles": "Cc1ccc(C2c3c(c4ccccc4oc3=O)Oc3c2c(=O)oc2ccccc32)cc1", "inhibition": "11% (inactive)"}
    ]}
  ]
}
